# Assay results from the supplement of paper PMC8728848.
# The sample as a whole holds a higher share of the strongest signals than the screen did.
# Columns and labels:
# Assay in all cases: glycan array binding signal (z-score within array); higher = stronger binding
# Conditions in all cases: glycan notation: IUPAC condensed, linker removed
# [1] = test system: Gal(b1-4)GlcNAc(b1-2)Man(a1-3)Man(b1-4)GlcNAc(b1-4)GlcNAc
# In short: (§1)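 Columns mapping to the same glycan were averaged after glycan names were converted to IUPAC-condensed notation. The data come from 3228 arrays in the Consortium for Functional Glycomics database, limited to those with an available protein sequence. Binding is reported as a within-array Z-score averaged across arrays of one protein sequence and across linkers.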
# [2] = test system: Gal(b1-4)GlcNAc(b1-2)Man(a1-3)[Gal(b1-4)GlcNAc(b1-2)Man(a1-6)]Man(b1-4)GlcNAc(b1-4)[Fuc(a1-6)]GlcNAc
# In short: as §1
# [3] = test system: Gal(b1-4)GlcNAc(b1-2)Man(a1-3)[GlcNAc(b1-2)Man(a1-6)]Man(b1-4)GlcNAc(b1-4)GlcNAc
# In short: as §1
# [4] = test system: Gal(b1-4)GlcNAc(b1-2)Man(a1-6)Man(b1-4)GlcNAc(b1-4)GlcNAc
# In short: as §1
# [5] = test system: Gal(b1-4)GlcNAc(b1-2)Man(a1-6)[GlcNAc(b1-2)Man(a1-3)]Man(b1-4)GlcNAc(b1-4)GlcNAc
# In short: as §1
# [6] = test system: Gal(b1-4)GlcNAc(b1-2)[Gal(b1-4)GlcNAc(b1-6)]Man(a1-6)[Gal(b1-4)GlcNAc(b1-2)Man(a1-3)]Man(b1-4)GlcNAc(b1-4)[Fuc(a1-6)]GlcNAc
# In short: as §1
# [7] = test system: Gal(b1-4)GlcNAc(b1-2)[Gal(b1-4)GlcNAc(b1-6)]Man(a1-6)[GlcNAc(b1-4)][Gal(b1-4)GlcNAc(b1-2)[Gal(b1-4)GlcNAc(b1-4)]Man(a1-3)]Man(b1-4)GlcNAc(b1-4)[Fuc(a1-6)]GlcNAc
# In short: as §1
# [8] = test system: Gal(b1-4)GlcNAc(b1-3)Gal(b1-4)GlcNAc(b1-3)Gal(b1-4)GlcNAc(b1-2)[Gal(b1-4)GlcNAc(b1-3)Gal(b1-4)GlcNAc(b1-3)Gal(b1-4)GlcNAc(b1-6)]Man(a1-6)[Gal(b1-4)GlcNAc(b1-3)Gal(b1-4)GlcNAc(b1-3)Gal(b1-4)GlcNAc(b1-2)Man(a1-3)]Man(b1-4)GlcNAc(b1-4)[Fuc(a1-6)]GlcNAc
# In short: as §1
# [9] = test system: Gal(b1-4)GlcNAc(a1-6)Gal(b1-4)GlcNAc
# In short: as §1
# [10] = test system: Gal(b1-4)GlcNAc(b1-2)Man(a1-3)[Man(a1-6)]Man(b1-4)GlcNAc(b1-4)GlcNAc
# In short: as §1
# [11] = test system: Gal(b1-4)GlcNAc(b1-3)Gal(b1-4)GlcNAc(b1-3)Gal(b1-4)GlcNAc(b1-3)Gal(b1-4)GlcNAc(b1-2)[Gal(b1-4)GlcNAc(b1-3)Gal(b1-4)GlcNAc(b1-3)Gal(b1-4)GlcNAc(b1-3)Gal(b1-4)GlcNAc(b1-6)]Man(a1-6)[Gal(b1-4)GlcNAc(b1-3)Gal(b1-4)GlcNAc(b1-3)Gal(b1-4)GlcNAc(b1-3)Gal(b1-4)GlcNAc(b1-2)Man(a1-3)]Man(b1-4)GlcNAc(b1-4)[Fuc(a1-6)]GlcNAc
# In short: as §1
# [12] = test system: Gal(b1-4)GlcNAc(b1-2)[Gal(b1-4)GlcNAc(b1-6)]Man(a1-6)[Gal(b1-4)GlcNAc(b1-2)Man(a1-3)]Man(b1-4)GlcNAc(b1-4)GlcNAc
# In short: as §1
# [13] = test system: Gal(b1-4)GlcNAc(b1-3)Gal(b1-4)GlcNAc(b1-2)Man(a1-3)[Gal(b1-4)GlcNAc(b1-3)Gal(b1-4)GlcNAc(b1-2)Man(a1-6)]Man(b1-4)GlcNAc(b1-4)GlcNAc
# In short: as §1
# [14] = test system: Gal(b1-4)GlcNAc(b1-3)Gal(b1-4)GlcNAc(b1-2)[Gal(b1-4)GlcNAc(b1-3)Gal(b1-4)GlcNAc(b1-6)]Man(a1-6)[Gal(b1-4)GlcNAc(b1-3)Gal(b1-4)GlcNAc(b1-2)Man(a1-3)]Man(b1-4)GlcNAc(b1-4)GlcNAc
# In short: as §1
# [15] = test system: Gal(b1-4)GlcNAc(b1-2)Man(a1-3)[Gal(b1-4)GlcNAc(b1-2)Man(a1-6)]Man(b1-4)GlcNAc(b1-4)GlcNAc
# In short: as §1
# [16] = test system: Gal(b1-4)GlcNAc(b1-2)Man(a1-6)[Man(a1-3)]Man(b1-4)GlcNAc(b1-4)GlcNAc
# In short: as §1
# [17] = test system: Gal(b1-4)GlcNAc(b1-2)Man
# In short: as §1
# [18] = test system: Gal(b1-4)GlcNAc(b1-3)Gal(b1-4)GlcNAc(b1-3)Gal(b1-4)GlcNAc(b1-2)Man(a1-3)[Gal(b1-4)GlcNAc(b1-3)Gal(b1-4)GlcNAc(b1-3)Gal(b1-4)GlcNAc(b1-2)Man(a1-6)]Man(b1-4)GlcNAc(b1-4)GlcNAc
# In short: as §1
# [19] = test system: Gal(b1-4)GlcNAc(b1-3)Gal(b1-4)GlcNAc(b1-3)Gal(b1-4)GlcNAc(b1-2)Man(a1-3)[Gal(b1-4)GlcNAc(b1-3)Gal(b1-4)GlcNAc(b1-3)Gal(b1-4)GlcNAc(b1-2)Man(a1-6)]Man(b1-4)GlcNAc(b1-4)[Fuc(a1-6)]GlcNAc
# In short: as §1
# [20] = test system: Gal(b1-4)GlcNAc(b1-3)Gal(b1-4)GlcNAc(b1-3)Gal(b1-4)GlcNAc(b1-3)Gal(b1-4)GlcNAc(b1-2)Man(a1-3)[Gal(b1-4)GlcNAc(b1-3)Gal(b1-4)GlcNAc(b1-3)Gal(b1-4)GlcNAc(b1-3)Gal(b1-4)GlcNAc(b1-2)Man(a1-6)]Man(b1-4)GlcNAc(b1-4)[Fuc(a1-6)]GlcNAc
# In short: as §1
substance,measurement,setting,value
"BambL (Burhholderia ambifaria), Q0B4G1",glycan array binding signal (z-score),[1],-0.313
same,glycan array binding signal (z-score),[2],0.351
same,glycan array binding signal (z-score),[3],-0.301
"Wza (Escherichia coli), P0A930",glycan array binding signal (z-score),[4],1.02
AgI/II Vhelical-GFP (Streptococcus mutans),glycan array binding signal (z-score),[5],-0.18
same,glycan array binding signal (z-score),[6],-0.078
same,glycan array binding signal (z-score),[7],-0.092
same,glycan array binding signal (z-score),[8],0.214
Epa22,glycan array binding signal (z-score),[2],1.95
"SpGH101 (Streptococcus pneumoniae), Q8DR60",glycan array binding signal (z-score),[9],-0.178
same,glycan array binding signal (z-score),[10],-0.069
Actinohivin (Actinomycete K97),glycan array binding signal (z-score),[8],0.097
same,glycan array binding signal (z-score),[11],-0.012
AgI/IIC123-GFP (Streptococcus mutans),glycan array binding signal (z-score),[12],-0.449
same,glycan array binding signal (z-score),[7],-0.015
same,glycan array binding signal (z-score),[13],3.9
same,glycan array binding signal (z-score),[14],-0.185
"SiiE (Salmonella typhimurium), A0A0H3NVH0",glycan array binding signal (z-score),[15],2.4
same,glycan array binding signal (z-score),[16],0.213
LcI (Legionella pneumophila),glycan array binding signal (z-score),[17],0.449
same,glycan array binding signal (z-score),[12],0.017
same,glycan array binding signal (z-score),[18],0.132
same,glycan array binding signal (z-score),[19],-0.212
same,glycan array binding signal (z-score),[20],0.132
